{
  "source": "PubChem BioAssay (NCI)",
  "note": "About 83,000 compounds went through this panel and 20% of them were active in at least one assay; those are over-represented in the sample as a whole.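 Activity criterion: percent growth below 10, measured after cells in 96-well plates were exposed to a single compound concentration for 48 hours.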 Values without a mark were called inactive. The source made the active and inactive calls.",
  "data": [
    {"test_system": "OVCAR-5 ovarian", "assay": "NCI-60 one-dose screen, 48 h (100 = growth as untreated, 0 = no growth, -100 = all killed)", "conditions": "10 µM unless noted", "values": [
      {"molecule": "OC(c1ccc(F)c(C(F)(F)F)c1)c1cnccc1NC1CCCCC1", "note": "(stereo unspecified)", "growth": "85.3%"},
      {"molecule": "CC(=O)CCC(=O)OCc1cc(=O)c(O)co1", "growth": "93.5%"},
      {"molecule": "O=S(=O)(Nc1ccc(-n2cnc3cc(-c4ccc(O)cc4)ccc32)cc1)c1ccccc1", "growth": "111%"},
      {"molecule": "O=C1Nc2cc(-c3ccc(NC(=O)c4ccccc4)cc3)ccc2/C1=C/c1ccc[nH]1", "growth": "110%"},
      {"molecule": "CCCOC(=O)N[C@H]1CCc2cc(OC)c(OC)c(OC)c2-c2ccc(SC)c(=O)cc21", "growth": "33.9%"},
      {"molecule": "COc1ccc(C(=O)Nc2cccc(C3CCc4c(cc(OC)c(OC)c4OC)O3)c2)cc1", "note": "(stereo unspecified)", "growth": "91.1%"},
      {"molecule": "COc1cc(/C=N/O)nc(-c2ccccn2)c1", "growth": "45.3%"},
      {"molecule": "NC(=NCCCOc1ccc(F)cc1)Nc1ccc(I)cc1", "growth": "89.9%"},
      {"molecule": "Cn1c(-c2c(N)n(CCCN3CCOCC3)c3nc(C#N)c(C#N)nc23)nc2ccccc21", "growth": "82%"},
      {"molecule": "CCOC(=O)c1ccc2c(c1)ncn2-c1ccc(NC(=O)Nc2cccc(C)c2)cc1", "growth": "85.5%"},
      {"molecule": "COc1ccc2[nH]c(=O)c(CN3CCN(c4nccc(-c5ccc(Cl)cc5)n4)CC3)cc2c1", "growth": "98.5%"},
      {"molecule": "O=C(/C(=C\\c1ccc([N+](=O)[O-])cc1)S(=O)Cc1ccc(Cl)cc1)c1ccc(Cl)cc1", "note": "(stereo unspecified)", "growth": "73.6%"},
      {"molecule": "CCN(CC)CC[n+]1cc2cc(OC)c(OC)cc2c2ccc3cc4c(cc3c21)OCO4", "growth": "6.85% (active)"},
      {"molecule": "N#CC(C#N)=Cc1cc2ccccc2nc1Oc1ccc(C(F)(F)F)cc1", "growth": "102%"},
      {"molecule": "COc1cc(/C=C\\C(=O)O)ccc1OCc1ccccc1", "growth": "110%"},
      {"molecule": "c1ccc(-c2cn3c(ccc4ccccc43)n2)cc1", "growth": "77.2%"},
      {"molecule": "O=C(Nc1ccc(Cl)cc1)c1cc(NCc2cc(O)ccc2O)ccc1O", "growth": "116%"},
      {"molecule": "N/C(=N\\C(N)=N\\c1nc2ccccc2s1)c1cnccn1", "growth": "60.1%"},
      {"molecule": "CCOC(=O)[C@@H](C)C[C@H](Cc1ccccc1)NC(=O)c1csc([C@@H](C[C@H](C(C)C)N(C)C(=O)[C@@H](NC(=O)[C@H]2C[C@H](O[Si](C)(C)C(C)(C)C)CCN2C)C(C)C)OC(C)=O)n1", "growth": "9.08% [9.25 µM] (active)"},
      {"molecule": "CC(C)N1C(=O)/C(=C2\\SC(=S)N(C(C)C)C2=O)SC1=S", "growth": "88%"},
      {"molecule": "C#CCNC(=O)c1cccc2c1cc(C)n2-c1nc2c(c(NCc3ccccc3)n1)CCCC2", "growth": "8.62% (active)"},
      {"molecule": "COc1cc2nc(-c3ccc(Cl)cc3)cc(OCCCN3CCCCC3)c2cc1OC", "growth": "49.3%"},
      {"molecule": "O=C(N/N=C/c1ccc(Oc2ccccc2)cc1)c1cnn2c1NC(c1ccccc1)C2", "note": "(stereo unspecified)", "growth": "78%"},
      {"molecule": "O=[N+]([O-])CC(c1ccccc1)c1c[nH]c2ccccc12", "note": "(stereo unspecified)", "growth": "79.4%"},
      {"molecule": "COc1ccc(CNCCN2C(=O)c3ccc4c5c(ccc(c35)C2=O)C(=O)N(CCNCc2ccc(OC)c(OC)c2OC)C4=O)c(OC)c1OC", "growth": "-60.1% (active)"},
      {"molecule": "Cn1c(N2NC(=O)C(N=Nc3ccc(S(N)(=O)=O)cc3)C2=O)nc(-c2ccco2)c(C#N)c1=O", "note": "(stereo unspecified)", "growth": "115%"},
      {"molecule": "CCCOC(=O)N[C@H]1CCc2c(Cl)c(OC)c(OC)c(OC)c2-c2ccc(SC)c(=O)cc21", "growth": "44.7%"},
      {"molecule": "C/C=C(\\C)C(=O)NC1=CC[C@@]2(C)C(=CCC3C2CC[C@@]2(C)C3CC[C@@H]2C(C)N(C)C)C1=O", "note": "(stereo partly specified)", "growth": "85.8%"},
      {"molecule": "COc1ccccc1/C(C)=N/NC(=O)CSc1nc2ccccc2c(=O)n1Cc1ccc(S(N)(=O)=O)cc1", "growth": "97.9%"},
      {"molecule": "COc1ccc(OC)c(-c2cc(-c3ccc(Cl)cc3)c3c(N)c(C(=O)c4ccc(Cl)cc4)sc3n2)c1", "growth": "96.4%"},
      {"molecule": "N#C/C(=C\\c1ccc(Cl)cc1)n1nnc2cc(F)c(F)cc21", "growth": "22.2%"},
      {"molecule": "COc1cccc(C(=O)NNc2nc(Cl)nc(N3CCN(C(c4ccccc4)c4ccccc4)CC3)n2)c1", "growth": "97.3%"},
      {"molecule": "C=C1C(=O)O[C@H]2[C@H]1CC/C(CNC(=O)/C=C/c1ccccc1)=C\\CC[C@@]1(C)O[C@@H]21", "growth": "-21.6% (active)"},
      {"molecule": "CCN(CC)CCOc1ccc(NC(=O)C(C(C)C)N2C(=O)/C(=C/c3ccc(Br)cc3)SC2=S)cc1", "note": "(stereo unspecified)", "growth": "66.4%"},
      {"molecule": "N#Cc1cccc(-c2ccc3c(c2)NC(=O)/C3=C\\c2ccc[nH]2)c1", "growth": "38.5%"},
      {"molecule": "CCCCCCCCOc1ccc(/C=N/Nc2cc(C)nc3ccc(Br)cc23)cc1", "growth": "101%"},
      {"molecule": "O=C(N/N=C/c1cc2ccccc2n2nnnc12)Nc1ccccc1", "growth": "106%"},
      {"molecule": "COc1cc2c(c(O)c1Br)C(=O)c1c(O)cc(C[C@H](C)O)cc1[C@H]2[C@H]1c2cc(C[C@H](C)O)cc(O)c2C(=O)c2c1cc(OC)c(Br)c2O", "growth": "0.764% (active)"}
    ]},
    {"test_system": "OVCAR-4 ovarian", "assay": "NCI-60 one-dose screen, 48 h (100 = growth as untreated, 0 = no growth, -100 = all killed)", "conditions": "10 µM unless noted", "values": [
      {"molecule": "OC(c1ccc(F)c(C(F)(F)F)c1)c1cnccc1NC1CCCCC1", "note": "(stereo unspecified)", "growth": "64.8%"},
      {"molecule": "CC(=O)CCC(=O)OCc1cc(=O)c(O)co1", "growth": "112%"},
      {"molecule": "O=S(=O)(Nc1ccc(-n2cnc3cc(-c4ccc(O)cc4)ccc32)cc1)c1ccccc1", "growth": "74.1%"},
      {"molecule": "O=C1Nc2cc(-c3ccc(NC(=O)c4ccccc4)cc3)ccc2/C1=C/c1ccc[nH]1", "growth": "70%"},
      {"molecule": "CCCOC(=O)N[C@H]1CCc2cc(OC)c(OC)c(OC)c2-c2ccc(SC)c(=O)cc21", "growth": "40.5%"},
      {"molecule": "COc1ccc(C(=O)Nc2cccc(C3CCc4c(cc(OC)c(OC)c4OC)O3)c2)cc1", "note": "(stereo unspecified)", "growth": "47.4%"},
      {"molecule": "COc1cc(/C=N/O)nc(-c2ccccn2)c1", "growth": "22.2%"},
      {"molecule": "NC(=NCCCOc1ccc(F)cc1)Nc1ccc(I)cc1", "growth": "45.7%"},
      {"molecule": "Cn1c(-c2c(N)n(CCCN3CCOCC3)c3nc(C#N)c(C#N)nc23)nc2ccccc21", "growth": "73.7%"},
      {"molecule": "CCOC(=O)c1ccc2c(c1)ncn2-c1ccc(NC(=O)Nc2cccc(C)c2)cc1", "growth": "75.7%"},
      {"molecule": "COc1ccc2[nH]c(=O)c(CN3CCN(c4nccc(-c5ccc(Cl)cc5)n4)CC3)cc2c1", "growth": "71.4%"},
      {"molecule": "O=C(/C(=C\\c1ccc([N+](=O)[O-])cc1)S(=O)Cc1ccc(Cl)cc1)c1ccc(Cl)cc1", "note": "(stereo unspecified)", "growth": "81.1%"},
      {"molecule": "CCN(CC)CC[n+]1cc2cc(OC)c(OC)cc2c2ccc3cc4c(cc3c21)OCO4", "growth": "1.21% (active)"},
      {"molecule": "N#CC(C#N)=Cc1cc2ccccc2nc1Oc1ccc(C(F)(F)F)cc1", "growth": "99.7%"},
      {"molecule": "COc1cc(/C=C\\C(=O)O)ccc1OCc1ccccc1", "growth": "108%"},
      {"molecule": "c1ccc(-c2cn3c(ccc4ccccc43)n2)cc1", "growth": "91.5%"},
      {"molecule": "O=C(Nc1ccc(Cl)cc1)c1cc(NCc2cc(O)ccc2O)ccc1O", "growth": "80.5%"},
      {"molecule": "N/C(=N\\C(N)=N\\c1nc2ccccc2s1)c1cnccn1", "growth": "14.9%"},
      {"molecule": "CCOC(=O)[C@@H](C)C[C@H](Cc1ccccc1)NC(=O)c1csc([C@@H](C[C@H](C(C)C)N(C)C(=O)[C@@H](NC(=O)[C@H]2C[C@H](O[Si](C)(C)C(C)(C)C)CCN2C)C(C)C)OC(C)=O)n1", "growth": "17.3% [9.25 µM]"},
      {"molecule": "CC(C)N1C(=O)/C(=C2\\SC(=S)N(C(C)C)C2=O)SC1=S", "growth": "89.6%"},
      {"molecule": "C#CCNC(=O)c1cccc2c1cc(C)n2-c1nc2c(c(NCc3ccccc3)n1)CCCC2", "growth": "-11.8% (active)"},
      {"molecule": "COc1cc2nc(-c3ccc(Cl)cc3)cc(OCCCN3CCCCC3)c2cc1OC", "growth": "61.7%"},
      {"molecule": "O=C(N/N=C/c1ccc(Oc2ccccc2)cc1)c1cnn2c1NC(c1ccccc1)C2", "note": "(stereo unspecified)", "growth": "26.6%"},
      {"molecule": "O=[N+]([O-])CC(c1ccccc1)c1c[nH]c2ccccc12", "note": "(stereo unspecified)", "growth": "91.5%"},
      {"molecule": "COc1ccc(CNCCN2C(=O)c3ccc4c5c(ccc(c35)C2=O)C(=O)N(CCNCc2ccc(OC)c(OC)c2OC)C4=O)c(OC)c1OC", "growth": "-94.1% (active)"},
      {"molecule": "Cn1c(N2NC(=O)C(N=Nc3ccc(S(N)(=O)=O)cc3)C2=O)nc(-c2ccco2)c(C#N)c1=O", "note": "(stereo unspecified)", "growth": "59.2%"},
      {"molecule": "CCCOC(=O)N[C@H]1CCc2c(Cl)c(OC)c(OC)c(OC)c2-c2ccc(SC)c(=O)cc21", "growth": "36.3%"},
      {"molecule": "C/C=C(\\C)C(=O)NC1=CC[C@@]2(C)C(=CCC3C2CC[C@@]2(C)C3CC[C@@H]2C(C)N(C)C)C1=O", "note": "(stereo partly specified)", "growth": "1.84% (active)"},
      {"molecule": "COc1ccccc1/C(C)=N/NC(=O)CSc1nc2ccccc2c(=O)n1Cc1ccc(S(N)(=O)=O)cc1", "growth": "94.9%"},
      {"molecule": "COc1ccc(OC)c(-c2cc(-c3ccc(Cl)cc3)c3c(N)c(C(=O)c4ccc(Cl)cc4)sc3n2)c1", "growth": "93.1%"},
      {"molecule": "N#C/C(=C\\c1ccc(Cl)cc1)n1nnc2cc(F)c(F)cc21", "growth": "17.6%"},
      {"molecule": "COc1cccc(C(=O)NNc2nc(Cl)nc(N3CCN(C(c4ccccc4)c4ccccc4)CC3)n2)c1", "growth": "72.2%"},
      {"molecule": "C=C1C(=O)O[C@H]2[C@H]1CC/C(CNC(=O)/C=C/c1ccccc1)=C\\CC[C@@]1(C)O[C@@H]21", "growth": "38.5%"},
      {"molecule": "CCN(CC)CCOc1ccc(NC(=O)C(C(C)C)N2C(=O)/C(=C/c3ccc(Br)cc3)SC2=S)cc1", "note": "(stereo unspecified)", "growth": "70.5%"},
      {"molecule": "N#Cc1cccc(-c2ccc3c(c2)NC(=O)/C3=C\\c2ccc[nH]2)c1", "growth": "30.9%"},
      {"molecule": "CCCCCCCCOc1ccc(/C=N/Nc2cc(C)nc3ccc(Br)cc23)cc1", "growth": "-1.74% (active)"},
      {"molecule": "O=C(N/N=C/c1cc2ccccc2n2nnnc12)Nc1ccccc1", "growth": "108%"},
      {"molecule": "COc1cc2c(c(O)c1Br)C(=O)c1c(O)cc(C[C@H](C)O)cc1[C@H]2[C@H]1c2cc(C[C@H](C)O)cc(O)c2C(=O)c2c1cc(OC)c(Br)c2O", "growth": "11.5%"}
    ]}
  ]
}
